Results on 104 molecules are retold here after ChEMBL document CHEMBL4513216, “Probing the Open Global Health Chemical Diversity Library for Multistage-Active Starting Points for Next-Generation Antimalarials” (ACS Infect Dis, 2020).

The structures appear in SMILES notation. Out of some 65,000 compounds screened, about 2,100 (3.2%) showed an effect of 50% or more. The median lay at about -52%. This is one part of a sample in which strong results are shown more often than they occur.

The experiment deals with Plasmodium falciparum. Put plainly: Screen against P. falciparum Asexual Blood Stage (ABS), at 5uM. Format: functional, Dd2. The note with it: tested at 5 uM.
Turning to `Cc1cccn2c(CC(=O)N3CCC(CCn4cccn4)CC3)cnc12`, the INHIBITION is -1.65%. For `O=C(NC1CC(F)(F)C1)[C@]12COC[C@H]1CN(Cc1ccccc1)C2` the value was -96%. For `COc1ccc(CN2CCCCC2c2n[nH]cc2-c2cc(C)no2)cc1` (centres undefined) the value was 35.5%; for `Cc1cc(CN2CCC(CNS(=O)(=O)c3c(C)noc3C)CC2)c(C)o1`, 28.4%. For `Cc1cccc(C(C(=O)N2CC(Oc3ccccc3F)C2)N(C)C)c1` (centres undefined) the value was 2.84%; for `CN(C)C(=O)[C@@]12CCO[C@@H]1CCN(Cc1ccc3c(c1)OCO3)C2`, -52.2%. In the case of `CCc1nccn1-c1nccnc1C1CCN(C(=O)COC)CC1`, the INHIBITION was -25.8%. Consider `CC(Cn1ccnc1)NC(=O)C1(c2ccc(F)cc2)CCCC1` (centres undefined), for which the INHIBITION is recorded as -16.4%. For `CCn1ccnc1CN1CCCN(C(=O)COC2CCCCC2)CC1` the value was -84.3%; for `COc1cccc(C(=O)C2CCCN(c3cc(C#N)ccn3)C2)c1` (centres undefined), -25.2%. For `Cc1cccc(CN2CCCCC2c2n[nH]cc2-c2cc(C)no2)c1` (centres undefined) the value was 52%. The same measure for `Cc1ccc(CNCC2CCCN2c2cccnn2)s1` (centres undefined): 46.6%; for `Cc1ccc(C(=O)N2CCCCC2CN(C)C)cc1` (centres undefined): -58.9%; for `Cn1cccc1C(=O)NCc1ccnc(C2CCCOC2)n1` (centres undefined): -162%.

`CCn1ncc2c1CCCC2NCc1cccc2c1OCCO2` (centres undefined): the INHIBITION is -36%. Take `Cc1ccc(-c2nc(CSCCC(=O)NC(N)=O)co2)cc1`: the INHIBITION was -132%. For `CN1CC(c2ccccc2)CC2(CCN(CC(=O)N(C)C)CC2)C1` (centres undefined) the value was 53.8%; for `CCNC(=O)C1(Cc2ccc(-c3ccccc3)cc2)CCCNC1` (centres undefined), 27.7%; for `Cc1cc(-c2cnc(N3CCNC(=O)C3)nc2-c2ccncc2)on1`, -43.2%. The same measure for `COc1cc2c(cc1CN1CCc3sccc3C1C)OCO2` (centres undefined): 69.3%; for `COc1ccc2c(c1)OC1(CCN(Cc3ccc(F)cc3)CC1)CC2=O`: -50.5%; for `CN1CCC(NCC2(O)CCCN(Cc3ccccc3F)C2=O)CC1` (centres undefined): 7.93%. For `CN(C)C(=O)CN1C[C@H]2CC[C@@H](C1)N(C(=O)CCn1cncn1)C2` the value was -87.6%. Consider `Oc1ccc2oc3c(c2c1CN1CCOCC1)CCCC3`, for which the INHIBITION is reported as 19.1%. The same measure for `Cc1cc(N2CCN(C(=O)c3cc(Cl)c[nH]3)CC2)nc(C)n1`: -19.7%; for `N[C@H]1CN(S(=O)(=O)c2ccccc2)C[C@@H]1C1CC1`: -0.57%. Regarding `Cc1ccc2nc(C3CCCN3Cc3csc(C)n3)[nH]c2c1` (centres undefined), the INHIBITION was 65.7%. With `COc1ccc2cc(CNCc3c(C)nn(C)c3N(C)C)ccc2c1`, the INHIBITION is recorded as 18.6%.

Take `O=C(CSC1=NS(=O)(=O)c2cc(F)ccc2N1)Nc1ccc(Cl)c(Cl)c1`: the INHIBITION was -21.5%. For `CN(C)C(=O)CN1C(=O)C[C@@H]2[C@@H]1CCN2Cc1cccc(C#N)c1` the value was -63%.

`Cn1c(CN2CC[C@](C)(O)C(C)(C)C2)cc2ccccc21`: the INHIBITION was -28.6%.

Regarding `CCn1cnnc1C1CCN(C(=O)c2cnn(C(C)(C)C)c2)CC1`, the INHIBITION is listed as -133%. For `COc1cc(CNCc2ccnc(N3CCCC3)c2)cc(OC)c1` the value was 61.5%; for `Cc1cc(CN(C)CC2CCCN(CCc3ccc(Cl)cc3)C2)[nH]n1` (centres undefined), -65.3%. The same measure for `Cc1cc(C)n(CCN2CCC(N(C)Cc3noc(C4CC4)n3)C2)n1` (centres undefined): -148%. For `O=C(O)CCCC(=O)Nc1cnn(COc2ccc(F)cc2Cl)c1` the value was -39.2%; for `CSC1(CNC(=O)NC(C)c2ccc(F)cc2)CCOCC1` (centres undefined), -162%.

Turning to `Cc1ccc(C)n1-c1c(C(=O)NCC(C)N(C)C)cnn1C` (centres undefined), the INHIBITION is recorded as -93.5%. The same measure for `O[C@H]1[C@H](n2cc(CN3CCCC3)nn2)c2ccccc2C12CCNCC2`: 63.2%. For `COc1nn(C)c2c1CCCN(C(=O)c1ccc3ccccc3n1)C2` the value was -94.4%. For `CCNc1cc2c(nn1)CCN(C(=O)c1ccnc(-n3ccnc3)c1)C2` the value was 43.9%; for `CCC(C)N(Cc1cccnc1)C(=O)c1ccc(F)c(O)c1` (centres undefined), -68.4%; for `O=C([C@H]1COC[C@H]2CN(C3CCCC3)C[C@H]21)N1CCCO1`, -99.5%.

With `Cc1cc(C(=O)N2CCCC3(COCCN(CCN(C)C)C3)C2)no1` (centres undefined), the INHIBITION is -49.7%. The same measure for `Cc1cnn(CCNCCCOc2ccc3c(c2)OCO3)c1`: 50.6%; for `O=C1CO[C@@H]2CN(CC3CC3)C[C@H]2N1Cc1cccc(F)c1`: -55%. For `Cc1c(NC(=O)N(C)CCO)cccc1OC1CCCC1` the value was -65.2%; for `Cn1cccc1CN1CCc2ncnc(-c3cccnc3)c2CC1`, 0.898%.

Regarding `CC(=O)N1CC[C@H]2[C@H](C[C@@H](Cn3cncn3)N2c2nccs2)C1`, the INHIBITION was -33.8%. Consider `CCOCCN1C[C@H](c2cccc(OC)c2)[C@@H](N)C1`, for which the INHIBITION is given as -3.38%.

With `O=C(Nc1ccccc1)C1CN(Cc2ccco2)CC12CCOCC2` (centres undefined), the INHIBITION is recorded as -3.58%. Take `Cc1ccnc(NCCCN2CCc3ccccc32)n1`: the INHIBITION was 19.8%. The same measure for `COc1ccc(CN2CCCN(C(=O)C(C)n3ccnc3)CC2)cc1` (centres undefined): 63.1%; for `O=C(NCCn1ccnc1)c1ccn(-c2cccc(F)c2)n1`: -1.32%.

Regarding `Cn1cc(C2CCCN2Cc2csc(-c3ccccc3)n2)cn1` (centres undefined), the INHIBITION worked out at 53.8%. For `CCCC(=O)N1Cc2ccccc2CC2(CCN(C)C2)C1` (centres undefined) the value was 8.68%; for `COCCN1CCC(c2nc3ccc(NC4CCC4)cn3n2)CC1`, -2.13%. The same measure for `Cc1ccccc1OCn1ccc(C(=O)NCCN2CCOCC2)n1`: -44.8%; for `CCOc1nnc(CN2CCN(CCOC)C(C)C2)s1` (centres undefined): 1.7%; for `Cc1ccc2cccc(S(=O)(=O)N(C)CC3CCN(C)C3)c2n1` (centres undefined): 37.8%. For `COC(=O)CN1CCN(c2nc3c(s2)c(C)nn3C)C(C)C1=O` (centres undefined), the INHIBITION worked out at -88%. For `Cc1cnc(N2CCC3(CC2)CC3CN(C)Cc2cccnc2)nc1` (centres undefined) the value was -28%. For the molecule `N#CCCCS(=O)(=O)NC1(c2cccc(Br)c2)CC1`, the INHIBITION worked out at -148%. On to `O=C(Cc1ccccc1)C1CCCN(Cc2cncn2C2CCCC2)C1` (centres undefined), for which the INHIBITION worked out at 57.8%. The same measure for `Cn1ccnc1CN1CCC(F)(F)C2(CCN(c3cnccn3)C2)C1` (centres undefined): -1.72%; for `Cc1csc(CCCNC(=O)NC2CC(=O)N(C(C)(C)C)C2)n1` (centres undefined): -57%; for `Cc1nnc(NC(=O)C(C)n2ncc(Br)c2C)s1` (centres undefined): -120%. For `Cc1cc(N2CCN(C(=O)c3cc(Cl)c[nH]3)CC2)nc(C(C)C)n1` the value was 13%; for `CN1CCCC2(CCN(Cc3cncn3C3CCCCC3)C2)C1=O` (centres undefined), -28.7%; for `Cc1nn(CC(C)C)c(N(C)C)c1CNCc1cccc2c1OCO2`, 29.4%. For `Cc1nc(CN2CCCC(N(C)Cc3c(C)noc3C)C2)no1` (centres undefined) the value was 58.6%; for `Cc1cc(N2CCC(Cc3ncccn3)C2)ncn1` (centres undefined), -89.6%; for `CN(C(=O)Nc1ccccn1)C1CCCN(c2ccccc2)C1=O` (centres undefined), 13.9%. For the molecule `Cc1ccc2nc(CN3CCCCC3CCn3cccn3)cn2c1` (centres undefined), the INHIBITION was -63.2%.

`Cc1ccc(CNC(c2ccccc2)c2nccn2C)cc1` (centres undefined): the INHIBITION is recorded as -267%. The same measure for `Cc1ccc(CC(=O)N2CCOCC2c2c(C)n[nH]c2C)cc1` (centres undefined): -37.5%; for `CN1CCCC[C@@H]2[C@H]1[C@@H](c1ccccc1)CCN2S(=O)(=O)N1CCCC1`: 52%. The same measure for `CN1CCC2(Cc3ccccc3CN(C(=O)Cc3cccc(Cl)c3)C2)C1` (centres undefined): 54.8%. Regarding `CCN1CCN(c2ccc(F)cc2C(C)NCc2noc(C)n2)CC1` (centres undefined), the INHIBITION is reported as 53.9%.

Consider `CS(=O)(=O)N1Cc2cnn(CC3CC3)c2C(COCC2CC2)C1` (centres undefined), for which the INHIBITION is listed as -13.5%. For `CCc1ccc(CN(C)C(=O)c2cnc3c(c2)nc(N)n3CC)nc1` the value was -20.9%; for `CCCc1nc2c(c(C)c(C)n2Cc2ccncc2)c(N)c1CC`, 60.3%; for `Cc1ccc2[nH]c(CN3CC[C@@H](N4CCN(C)CC4)[C@H](O)C3)c(C)c2c1`, -41.6%. The same measure for `N#Cc1cccc(OCCN2CCCC2C(=O)NC2CC2)c1` (centres undefined): -14.2%; for `Cc1nc2c(c(NCCCN3CCOCC3)n1)CCN(C)C2`: -73.4%; for `CC(C)(C)c1ccc(S(=O)(=O)CCN2CCNC(=O)CC2)cc1`: -97.7%. Turning to `O=C(NC1CCC1)C1=NOC2(CCN(Cc3ccco3)C2)C1` (centres undefined), the INHIBITION is reported as -31.3%.

`CC(=O)Nc1ccc(CN2CCCC(c3cc4ncccc4[nH]3)C2)cc1` (centres undefined): the INHIBITION was determined as 42.3%. Regarding `CC(C)c1nc(N2CCC(N3CCCCCC3)CC2)c2cnn(C)c2n1`, the INHIBITION came out at 51.9%.

Regarding `CCc1cnc(N)nc1NCCc1ccc(OC)cc1OC`, the INHIBITION is given as -6.25%.

For the molecule `c1cnc(N2CC3(CCN(CC4CCOC4)CC3)c3ccccc32)nc1` (centres undefined), the INHIBITION was -5.4%. The same measure for `COc1c(F)cc(-c2cccc3c2OC(CN)C3)cc1F` (centres undefined): 35.4%. With `Cc1ccc(C(=O)Nc2ccc(S(=O)(=O)/N=C3\CCCN3C)cc2)s1`, the INHIBITION is -13.1%.

For the molecule `CO[C@@H]1CCN(Cc2ccoc2)[C@H]1Cc1ccccc1`, the INHIBITION is 61.4%.

In the case of `COc1cc(CNC(C)c2cccc(Cl)c2)cc(OC)c1OC` (centres undefined), the INHIBITION is on record as 63.5%. In the case of `COc1ccc(CN2C[C@H]3CC[C@@H](C2)N(Cc2snnc2C)C3)cc1`, the INHIBITION was -6.34%. For `CO[C@@H]1CCN(Cc2ccc(C)o2)[C@H]1Cc1ccccc1` the value was -45.5%; for `O=C(C1CC1)N1CC2(CCNCC2)c2cc(F)ccc21`, 13.7%; for `CC(C)CN1CCCC1c1ccc(C(=O)Nc2cc[nH]n2)s1` (centres undefined), 44.6%. The same measure for `Cc1cccc(N2CC[C@H]3CO[C@H](CN(C)Cc4ccco4)[C@H]3C2)n1`: 50.7%; for `CN(Cc1ccccc1)c1ncccc1CNC1CCCC1`: 65.6%. For `COCC(c1cccc(C(F)(F)F)c1)N(C)C(=O)c1cccnc1` (centres undefined) the value was 66.9%.

On to `CCc1nnc(Nc2cccc(C3CCN(S(=O)(=O)N(C)C)CC3)n2)s1`, for which the INHIBITION is reported as 7.99%. For `O=C(c1cc[nH]n1)N1CCc2onc(COc3cccnc3)c2C1` the value was -33.4%.
